# Compounds without any hit were thinned out: in the full panel of roughly 83,000, 20% have a hit.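 Treatment: one concentration, 48 hours, 96-well format. Scoring: percent growth, with anything below 10 considered active.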 Unmarked numbers belong to inactive results. Active and inactive are the calls of the source.
# Key:
# Assay in all cases: NCI-60 one-dose screen, 48 h (100 = growth as untreated, 0 = no growth, -100 = all killed)
# Settings in all cases: 10 µM unless noted
# [1] = test system: NCI-H23 lung
# [2] = test system: NCI-H226 lung
# [3] = test system: NCI-H322M lung
# [4] = test system: HOP-62 NSCLC
# [5] = test system: NCI-H460 lung
# [6] = test system: HOP-92 NSCLC
# [7] = test system: NCI-H522 lung
# [8] = test system: A549/ATCC NSCLC
# [9] = test system: 786-0 renal
# [10] = test system: COLO 205 colon
SMILES,growth [1],growth [2],growth [3],growth [4],growth [5],growth [6],growth [7],growth [8],growth [9],growth [10]
O=C(O)C(O)C(O)C1[O][Sb]([c]2ccc([N+](=O)[O-])cc2)[O]C1CO (configuration not stated),101%,93.4%,102%,110%,100%,102%,94.6%,94.4%,104%,115%
COC(=O)CC12CC(NC(=O)c3csc([C@@H](C[C@H](C(C)C)N(C)C(=O)[C@@H](NC(=O)[C@H]4CCCCN4C)C(C)C)OC(C)=O)n3)(C1)C2,21.3%,23.1%,43%,6.8% (active),7.76% (active),35.7%,10.8%,18%,12%,-54.7% (active)
Oc1c(CCl)cc(Cl)cc1CCl,100%,98.8%,123%,95.1%,108%,92.8%,105%,116%,114%,109%
COC(=O)C12CC(NC(=O)c3csc([C@@H](C[C@H](C(C)C)N(C)C(=O)[C@@H](NC(=O)[C@H]4CCCCN4C)C(C)C)OC(C)=O)n3)(C1)C2,23.9%,10.6%,41.9%,6.07% (active),5.4% (active),52.8%,-23.6% (active),16.6%,18.2%,-60.1% (active)
Cc1cc(NC(=O)NCc2ccc(N3C(N)=NC(N)=NC3(C)C)cc2)ccc1S(=O)(=O)F,29.2%,101%,54.7%,23.4%,4.48% (active),88.9%,16.5%,-3.03% (active),26.2%,29.3%
CC1=C(CN)C2=C(C)C3(CC3)[C@@](C)(O)C(=O)C2=C1,68.2%,91.8%,91.6%,88.2%,66.1%,115%,87.9%,93.5%,99%,85.1%
Cc1c(C)c([N+](=O)[O-])c(C)c(C)c1[N+](=O)[O-],112%,100%,121%,109%,113%,135%,80.3%,91.5%,103%,119%
Cc1ccc(S(=O)(=O)F)cc1C(=O)O,96.5%,95.8%,77.6%,97.7%,111%,118%,85.8%,98.3%,–,103%
C=COC(=O)CCN1CC1,100%,98.9%,102%,95%,105%,111%,107%,102%,110%,114%
COC(=O)[C@@H](C)C[C@H](Cc1ccccc1)NC(=O)c1nc([C@@H](C[C@H](C(C)C)N(C)C(=O)[C@@H](NC(=O)[C@H]2CC(=O)CCN2C)C(C)C)OC(C)=O)sc1C(C)C,26.5%,-25.2% (active),30.1%,15.6%,3.43% (active),34.8%,-30.5% (active),18.7%,6.83% (active),-39.9% (active)
CC[C@H](C)[C@H](NC(=O)[C@H]1CCCCN1C)C(=O)N(C)[C@H](C[C@@H](OC(C)=O)c1nc(C(=O)NC23CC(C(=O)OC)(C2)C3)cs1)C(C)C,18.4%,18.3%,55.7%,11.8%,8.77% (active),-1.71% (active),-22.3% (active),9.09% (active),9.6% (active),-46.8% (active)
COc1cc(C=Nc2cccc(Br)c2)ccc1N(CCCl)CCCl,72.7%,75.2%,132%,89%,21.9%,–,-81.5% (active),64.9%,94.4%,78.5%
CC12CC=CCC1CCC1C2CCC2(C)C(c3ccc(=O)oc3)CCC12O (configuration not stated),-44.2% (active),-90.6% (active),-19.9% (active),-65.2% (active),-70.4% (active),–,-19.9% (active),-37.7% (active),-42.4% (active),-43.6% (active)
O=C(O)C(Cl)(Cl)C(F)(F)F,100%,106%,106%,111%,102%,–,102%,106%,99.1%,124%
C=CC[n+]1ccc(-c2cc[n+](CC=C)cc2)cc1,78.8%,99%,95.7%,83.7%,91.9%,–,19.7%,71.9%,109%,–
COc1ccc(NC([Se])=NC23CC4CC(CC(C4)C2)C3)cc1,-23% (active),-32.7% (active),3.73% (active),-0.819% (active),-8.63% (active),–,-32.6% (active),-0.959% (active),-42.1% (active),-32.1% (active)
CC[CH2][Sn]([Cl])([Cl])[CH2]CC,–,86.4%,131%,82.4%,107%,110%,-87.2% (active),99.3%,73.8%,–
N/C(=N/N=C/c1ccncc1)N[N+](=O)[O-],99.5%,99.2%,99.5%,89.3%,112%,–,101%,98.3%,–,102%
CCC1(C)CC(CCNCc2ccccc2O)(c2ccc(C)cc2)CCO1 (configuration not stated),101%,107%,108%,108%,102%,–,108%,101%,101%,–
CC[C@]12C=CCN3CC[C@@]4(c5ccc(OC)cc5N(C)[C@H]4[C@@](O)(C(=O)OC)[C@@H]1OC(=O)CCCC[P+](c1ccccc1)(c1ccccc1)c1ccccc1)[C@@H]32,6.4% (active),15.1%,47.1%,26.4%,18.4%,–,-5.5% (active),22.1%,57.2%,-93.7% (active)
COC(=O)CCc1c[nH]c2ccc(N(CCCl)CCCl)cc12,31.1%,79%,95.1%,47.5%,17.4%,–,42.3%,44%,24.8%,68.8%
O=C([O][Hg][CH2]C1COCC([CH2][Hg][O]C(=O)c2ccccc2)O1)c1ccccc1 (configuration not stated),90.2%,106%,110%,127%,106%,–,-53.3% (active),105%,104%,-23.1% (active)
CCCCCCCC[n+]1ccc2ccccc2c1,36.5%,61.4%,99.2%,77.2%,73.9%,–,29.8%,88.7%,75.5%,59%
NC(=O)C(Br)c1ccccc1 (configuration not stated),89.9%,88.7%,99.6%,103%,108%,–,53.5%,91.8%,107%,103%
COC(=O)[C@@H](C)C[C@H](Cc1ccccc1)NC(=O)c1csc(CC[C@H](C(C)C)N(C)C(=O)[C@@H](NC(=O)[C@H]2CCCCN2C)C(C)C)n1,32.4%,50.2%,44.4%,21.7%,6.76% (active),–,-12.9% (active),19%,10.9%,-38.9% (active)
CC1=C(CCCOC(=O)CN)C2=C(C)C3(CC3)[C@@](C)(O)C(=O)C2=C1,9.41% (active),90.5%,97.1%,71.5%,15.3%,–,66.2%,68.7%,78.8%,49.6%
CC(=O)OCc1cc[c]([Hg][Cl])o1,58.8%,81.5%,98.7%,91.4%,84.9%,–,-53.6% (active),73.9%,24.5%,-1.94% (active)
CC(=O)[C@H]1CC[C@H]2[C@@H]3CC[C@H]4C[C@H](N)CC[C@]4(C)[C@H]3CC[C@]12C,86.7%,95.7%,107%,77.1%,79.9%,–,77.3%,66.4%,60.7%,–

# Reference: PubChem BioAssay (NCI)
